According to PubChem BioAssay (Tox21):
Where “and” joins values, the source holds several entries; their conditions need not be identical. Equal values may be shown once. Values without a mark were called inactive. Records with an inconclusive call do not appear. A call without a number means that no potency is given here. Calls of active or inactive are those of the source. Unless noted, the call rests on the fitted dose curve; in most records, active means well fitted curve in the direction sought with a large enough effect in the repeat runs; inconclusive means weak or mixed curves; inactive means no such curve, though single readings can be large; an effect the other way counts as inactive or inconclusive.

Tests used:
[1] = A CellTox Green Cytotoxicity Assay to monitor cytotoxicity in HepG2 cells - 8 hour (AID 1224890); further: nearly all actives have a fitted effect of over 45% in size; further: potency means the concentration at half of the fitted maximal effect
How it was run: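 Real-time cytotoxicity: fluorescence of a cell-impermeant cyanine dye binding DNA of dead HepG2 cells, measured repeatedly (0–40 h) during compound exposure at 37 C. Cells seeded 600/well with reagent, dosed after 5 h.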

[2] = qHTS assay to identify small molecule antagonists of the estrogen receptor alpha (ER-alpha) signaling pathway using the BG1 cell line in the presence of 0.1 nM 17-beta-estradiol - cell viability counter screen (AID 1259241); further: nearly all actives have a fitted effect of over 40% in size
How it was run: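 Cytotoxicity counter-screen: live-cell protease activity measured by fluorescence (30 min reagent step) in the same wells. Cells were VM7Luc4E2 with endogenous ER-alpha and ERE-driven luciferase, treated 22 hr at 37C alongside 0.1 nM 17beta-estradiol final.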

[3] = qHTS assay to identify small molecule antagonists of the androgen receptor (AR) signaling pathway using the MDA cell line in the presence of 0.5 nM R1881 - cell viability counter screen (AID 1259242); further: nearly all actives have a fitted effect of over 45% in size
How it was run: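 Live-cell protease activity was measured by CellTiter-Fluor fluorescence after 30 min. Before that, MDA-kb2 MMTV-luciferase cells had 16 hr at 37C without CO2, exposed to test compounds and 0.5 nM R1881 final.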

[4] = molecular target: Estrogen receptor (Homo sapiens) (UniProt P03372); experiment: qHTS assay to identify small molecule antagonists of the estrogen receptor alpha (ER-alpha) signaling pathway using the BG1 cell line in the presence of 0.1 nM 17-beta-estradiol (AID 1259244); further: nearly all actives have a fitted effect of over 50% in size
Chain of Estrogen receptor (Homo sapiens) (P03372 whole entry, looked up): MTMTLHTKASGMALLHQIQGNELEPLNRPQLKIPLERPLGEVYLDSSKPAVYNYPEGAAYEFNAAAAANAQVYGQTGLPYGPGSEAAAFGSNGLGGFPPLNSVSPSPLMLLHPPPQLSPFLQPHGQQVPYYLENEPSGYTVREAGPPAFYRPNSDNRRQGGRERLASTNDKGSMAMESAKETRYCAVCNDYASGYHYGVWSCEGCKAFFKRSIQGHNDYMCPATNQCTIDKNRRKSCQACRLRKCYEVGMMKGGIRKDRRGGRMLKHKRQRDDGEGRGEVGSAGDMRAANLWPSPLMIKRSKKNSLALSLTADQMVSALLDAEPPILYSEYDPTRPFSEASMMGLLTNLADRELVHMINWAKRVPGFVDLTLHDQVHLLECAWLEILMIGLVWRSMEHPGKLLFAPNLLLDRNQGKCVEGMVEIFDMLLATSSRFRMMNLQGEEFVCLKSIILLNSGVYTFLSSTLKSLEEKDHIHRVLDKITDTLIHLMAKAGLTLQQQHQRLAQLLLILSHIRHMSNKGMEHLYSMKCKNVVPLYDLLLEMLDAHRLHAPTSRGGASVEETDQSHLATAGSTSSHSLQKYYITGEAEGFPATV
How it was run: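 Luciferase luminescence (ONE-Glo, 30 min at room temperature) was read after 22 hr at 37C exposure to compounds plus 17beta-estradiol at 0.1 nM final. Cells were VM7Luc4E2 with endogenous ER-alpha and an ERE-driven luciferase, pre-cultured 5 days in hormone-depleted medium.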

[5] = qHTS assay to identify small molecule HDAC inhibitors (AID 1259364); further: top concentration of the series differs between compounds; nearly all actives have a fitted effect of over 45% in size
How it was run: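 Luminescence read after 30 min room-temperature HDAC-Glo incubation measures cellular class I/II HDAC activity. Compounds were applied for 2 hr at 37 C to HCT-116 wild-type cells seeded the day before.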

[6] = qHTS assay to identify small molecule HDAC inhibitors - cell viability counter screen (AID 1259365); further: series mostly up to about 92 µM; nearly all actives have a fitted effect of over 50% in size
How it was run: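 CellTiter-Glo luminescence (30 min, room temperature) reported viability after a 2 h compound exposure at 37 C. Cells: wild-type HCT-116, 1,500 per well, seeded the night before.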

[7] = qHTS assay to identify small molecule agonists of the sonic hedgehog signaling (Shh) pathway - cell viability counter screen (AID 1259366); further: nearly all actives have a fitted effect of over 50% in size; further: potency means the concentration at half of the fitted maximal effect
How it was run: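 Cytotoxicity counter screen: CellTiter-Fluor reagent added after 23 h compound exposure, then 1 h at 37C and fluorescence read. Cells were 3T3 Gli1-Luc, seeded 2,000 per well and dosed 4 h post-plating.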

[8] = qHTS assay to identify small molecule antagonists of the sonic hedgehog signaling (Shh) pathway - cell viability counter screen (AID 1259367); further: nearly all actives have a fitted effect of over 55% in size; further: potency means the concentration at half of the fitted maximal effect
How it was run: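 Fluorescence read-out (CellTiter-Fluor, 1 hr at 37C) taken after 23 hr compound treatment of 3T3 Gli1-Luc cells stimulated with conditioned medium. Cells were seeded at 2,000 per well and pre-incubated 4 hr.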

[9] = qHTS assay to identify small molecule phospholipidosis (PLD) inducers (AID 1259344; active means well fitted curve in the direction sought with a large enough effect; an effect the other way counts as inactive or inconclusive)
How it was run: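 Read-out is LipidTOX Red fluorescence (ex 595/em 615) imaged in HepG2 cells after 24 h compound exposure at 37 C, with Hoechst nuclear counterstain (ex 352/em 461) allowing per-cell normalisation.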

SMILES	Potency [1]	outcome [2]	Potency [3]	outcome [4]	Potency [5]	outcome [6]	Potency [7]	Potency [8]	Potency [9]	cytotoxicity increase [1]	activity change, negative = cytotoxicity [2]	viability change, negative = cytotoxic [3]	activity change, negative = cytotoxicity [6]	viability change, negative = cytotoxic [7]	viability change, negative = cytotoxic [8]
CN1C(=O)N(C)C(O)C1O (centres undefined)	inactive	inactive	inactive	inactive	inactive	inactive	inactive	inactive	–	–	–	–	–	–	–
O=C(O)CCCl	inactive	inactive	inactive	inactive	inactive	inactive	inactive	inactive	–	–	–	–	–	–	–
CCC(C)C1CCCCC1=O (centres undefined)	inactive	inactive	inactive	inactive	inactive	inactive	inactive	inactive	–	–	–	–	–	–	–
O=[N+]([O-])c1ccc(F)cc1F	inactive	inactive	inactive	inactive	inactive	inactive	inactive	inactive	–	–	–	–	–	–	–
CC(=O)OC/C=C(\C)CC/C=C(\C)CCC=C(C)C	inactive	inactive	inactive	inactive	inactive	inactive	inactive	inactive	–	–	–	–	–	–	–
CCS(=O)(=O)c1ccc(OC)c(C(=O)OC)c1	inactive	inactive	inactive	inactive	inactive	inactive	inactive	inactive	–	–	–	–	–	–	–
CCCCCCOC(=O)CCCCC(=O)OCCCCCC	inactive	inactive	inactive	inactive	inactive	inactive	inactive	inactive	–	–	–	–	–	–	–
CCCCC/C=C\CCC=O	inactive	inactive	inactive	inactive	inactive	inactive	inactive	inactive	–	–	–	–	–	–	–
CCOC(=O)C(=O)OCC	inactive	inactive	inactive	inactive	inactive	inactive	inactive	inactive	–	–	–	–	–	–	–
CN1CCCC1	inactive	inactive	inactive	inactive	inactive	inactive	inactive	inactive	–	–	–	–	–	–	–
Cc1ccc(Cl)cc1Cl	inactive	inactive	inactive	inactive	inactive	inactive	inactive	inactive	–	–	–	–	–	–	–
CCC=O	inactive	inactive	inactive	inactive	inactive	inactive	inactive	inactive	–	–	–	–	–	–	–
OC(CCN1CCCCC1)(c1ccccc1)C1CC2C=CC1C2 (centres undefined)	inactive	inactive	inactive	inactive	inactive	inactive	–	inactive	–	–	–	–	–	–	–
CCCCCSCCCCC	inactive	inactive	inactive	inactive	inactive	inactive	inactive	inactive	–	–	–	–	–	–	–
CCOC(=O)CCC(C)=O	inactive	inactive	inactive	inactive	inactive	inactive	inactive	inactive	–	–	–	–	–	–	–
CCOC(=O)c1ccc(C)cc1	inactive	inactive	inactive	inactive	inactive	inactive	inactive	inactive	–	–	–	–	–	–	–
CC(C)OC(=O)c1ccccc1	inactive	inactive	inactive	inactive	inactive	inactive	inactive	inactive	–	–	–	–	–	–	–
CCOC(C)(C)C	inactive	inactive	inactive	inactive	inactive	inactive	inactive	inactive	–	–	–	–	–	–	–
CCN(Cc1ccncc1)C(=O)C(CO)c1ccccc1 (centres undefined)	inactive	inactive	inactive	–	inactive	inactive	inactive	inactive	inactive	–	–	–	–	–	–
COCCc1ccc(OCC(O)CNC(C)C)cc1 (centres undefined)	inactive	inactive	inactive	–	inactive	inactive	inactive	inactive	inactive	–	–	–	–	–	–
CO/N=C(/C(=O)N[C@@H]1C(=O)N2C(C(=O)OCOC(=O)C(C)(C)C)=C(C)CS[C@H]12)c1csc(N)n1	inactive	inactive	inactive	–	inactive	inactive	inactive	inactive	inactive	–	–	–	–	–	–

SMILES	Potency [1]	outcome [2]	Potency [3]	outcome [4]	Potency [5]	outcome [6]	Potency [7]	Potency [8]	Potency [9]	cytotoxicity increase [1]	activity change, negative = cytotoxicity [2]	viability change, negative = cytotoxic [3]	activity change, negative = cytotoxicity [6]	viability change, negative = cytotoxic [7]	viability change, negative = cytotoxic [8]
COc1nc(N)nc2c1ncn2[C@@H]1O[C@H](CO)[C@@H](O)[C@@H]1O	inactive	inactive	inactive	–	inactive	inactive	inactive	inactive	inactive	–	–	–	–	–	–
OCCCC1CCCCC1	inactive	inactive	inactive	inactive	–	inactive	inactive	inactive	–	–	–	–	–	–	–
CC(C)(C)c1ccc(O)c(O)c1	inactive	inactive	inactive	–	inactive	inactive	27.3 µM (active)	50.2 µM (active) and 24.3 µM (active)	inactive	–	–	–	–	–	–
CC(C)NCC(O)c1ccc(NS(C)(=O)=O)cc1 (centres undefined)	inactive	inactive	inactive	–	inactive	inactive	inactive	inactive	inactive	–	–	–	–	–	–
O=C(O)CN(CCOCCOCCN(CC(=O)O)CC(=O)O)CC(=O)O	–	–	–	–	–	–	–	–	inactive	-22.5% [at 0.29 µM]	-0.0206% [at 0.349 µM]	4.56% [at 0.349 µM]	5.24% [at 0.349 µM]	-0.116% [at 0.349 µM]	0.536% [at 0.349 µM]
CN(C(=O)c1c(O)c2ccccc2n(C)c1=O)c1ccccc1	inactive	inactive	inactive	–	inactive	inactive	inactive	inactive	inactive	–	–	–	–	–	–
C=COCC1CCC(CO)CC1 (centres undefined)	inactive	inactive	inactive	inactive	–	inactive	inactive	inactive	–	–	–	–	–	–	–
FC(F)OC(Cl)C(F)(F)F (centres undefined)	inactive	inactive	inactive	–	inactive	inactive	inactive	inactive	inactive	–	–	–	–	–	–
C[N+](C)(C)CCCCCC[N+](C)(C)C	inactive	inactive	inactive	–	inactive	inactive	inactive	inactive	inactive	–	–	–	–	–	–
CO[C@]12C[C@@H](COC(=O)c3cncc(Br)c3)CN(C)[C@@H]1Cc1cn(C)c3cccc2c13	26.8 µM (active)	inactive	inactive	–	–	inactive	inactive	inactive	inactive	–	–	–	–	–	–
C[N+](C)(C)CC(O)CC(=O)[O-] (centres undefined)	inactive	inactive	inactive	–	inactive	inactive	inactive	inactive	inactive	–	–	–	–	–	–
CCOC(=O)CC(C)=O	inactive	inactive	inactive	–	inactive	inactive	inactive	inactive	–	–	–	–	–	–	–
O=Cc1cccc([N+](=O)[O-])c1	inactive	inactive	inactive	inactive	–	inactive	inactive	inactive	–	–	–	–	–	–	–
C1CN(CCOCCN2CCOCC2)CCO1	inactive	inactive	inactive	inactive	–	inactive	inactive	inactive	–	–	–	–	–	–	–
CCCN1CCCC[C@H]1C(=O)Nc1c(C)cccc1C	inactive	inactive	inactive	–	inactive	inactive	inactive	inactive	inactive	–	–	–	–	–	–
CC(=O)N(CC(O)CO)c1c(I)c(C(=O)NCCO)c(I)c(C(=O)NCC(O)CO)c1I (centres undefined)	inactive	inactive	inactive	–	inactive	inactive	inactive	inactive	inactive	–	–	–	–	–	–
Oc1ccc(C2CNCCc3c2cc(O)c(O)c3Cl)cc1 (centres undefined)	inactive	inactive	inactive	–	inactive	inactive	–	inactive	inactive	–	–	–	–	–	–
O=C1OC(=O)C2CCCCC12 (centres undefined)	inactive	inactive	inactive	inactive	–	inactive	inactive	inactive	–	–	–	–	–	–	–
CO[Si](CCCOCC1CO1)(OC)OC (centres undefined)	inactive	inactive	inactive	inactive	–	inactive	inactive	inactive	–	–	–	–	–	–	–
NCCc1cnc[nH]1	inactive	inactive	inactive	–	–	inactive	inactive	inactive	inactive	–	–	–	–	–	–
Cc1[nH]c(=O)c(C#N)cc1-c1ccc2nccn2c1	inactive	inactive	inactive	–	inactive	inactive	inactive	inactive	inactive	–	–	–	–	–	–
